Most compounds without a hit are left out; they make up all but 1.3% or so of the library.
LAP4 TOR yeast: alters LAP4-GFP fluorescence in TOR pathway yeast screen. S. cerevisiae LAP4-GFP multiplex, flow cytometry GFP, 3 h; median GFP as percent of DMSO wells. GFP response vs DMSO, % at 10 µM. 0.34% of 320,000 active;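 active = GFP response vs DMSO above a set limit, about the screen mean plus 3 SD, cut at about 150% in these data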
RPL19A-GFP yeast: modulators of TOR pathway RPL19A-GFP in S. cerevisiae | 0.3% of 330,000 active | AID 2025 | S. cerevisiae RPL19A-GFP strain, flow cytometry, 3 h; active compounds read low | percent response vs DMSO, % at 10 µM;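 active = percent response vs DMSO below 50%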;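 also: median channel GFP fluorescence of the barcoded RPL19A-GFP strain; ratio of sample median GFP to plate DMSO average so 100% = DMSO; lower means less RPL19A-GFP as with rapamycin TOR inhibition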
MEP2-GFP yeast: yeast TOR pathway MEP2-GFP modulation | S. cerevisiae MEP2-GFP strain, flow cytometry GFP, 3 h; 100% = DMSO control level | GFP response vs DMSO, % at 10 µM | 0.51% of 330,000 active | AID 2016;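 active = GFP response versus DMSO above a set limit, roughly screen mean plus 3 SD, cut at about 180% in these data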;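 also: median GFP fluorescence of the barcode-gated MEP2-GFP cells per well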
CIT2 TOR yeast: alters CIT2-GFP fluorescence in TOR pathway yeast screen | S. cerevisiae CIT2-GFP strain, flow cytometry, 3 h; 100 means same as DMSO wells | GFP response vs DMSO, % at 10 µM | 0.065% of 320,000 active | AID 2029;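 active = GFP response relative to DMSO above a set limit, near the screen mean plus 3 SD, cut at about 150% in these data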;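 also: ratio of well median GFP fluorescence to mean of DMSO wells on the plate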
AGP1 TOR yeast: alters AGP1-GFP fluorescence in TOR pathway yeast screen | S. cerevisiae AGP1-GFP multiplex flow cytometry, 3 h; GFP as percent of DMSO wells | GFP response vs DMSO, % at 10 µM | 0.02% of 320,000 active | AID 2066;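 active = GFP response relative to DMSO above a set limit, near screen average plus 3 SD, cut at about 150% in these data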;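 also: median GFP channel fluorescence of the gated AGP1 strain per well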
Efflux pump inh: blocks antifungal efflux pumps in multiplex yeast assay; inhibition, % at 10 µM; 0.44% of 330,000 active; S. cerevisiae Candida pump triplex, Nile Red efflux; AID 485275;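 active = plate passing quality check with inhibition over a set limit, or well fluorescence over plate mean plus 4 SD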;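 also: Nile Red retained in pooled yeast measured as flow cytometry median fluorescence; 0% = buffer negative control and 100% = Enniatin B positive control; higher means more Nile Red kept so more efflux inhibition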
LAP4 cherry2: reconfirmed LAP4-GFP TOR pathway modulator in yeast. shares compounds with LAP4 TOR yeast. S. cerevisiae LAP4-GFP strain, flow cytometry GFP, 3 h. GFP response vs DMSO, % at 10 µM. 20% of 590 active;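 active = GFP signal as percent of the solvent control above about 150%, meaning raised reporter expression, limit read from the data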;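 also: ratio of well median GFP fluorescence to plate DMSO mean so 100% = DMSO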
MEP2 cherry2: second confirmation of modulators of TOR reporter MEP2-GFP in yeast. GFP response vs DMSO, % at 10 µM. S. cerevisiae MEP2-GFP strain, flow cytometry GFP, 3 h. shares compounds with LAP4 TOR yeast. 10% of 590 active. AID 2622;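 active = GFP signal above 150% of the solvent control wells, that is a rise of more than half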;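 also: median channel GFP fluorescence of all gated yeast cells per well; ratio of median GFP to plate DMSO average so 100% = DMSO level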
RPL19A GFP CP2: reconfirmed modulator of RPL19A-GFP TOR reporter in yeast; shares compounds with LAP4 TOR yeast; S. cerevisiae RPL19A-GFP strain, flow cytometry GFP, 3 h; active compounds read low; 100% means same as DMSO wells; GFP response vs DMSO, % at 10 µM; 3% of 590 active; AID 2623;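 active = under 65% GFP response relative to DMSO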;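 also: median GFP channel fluorescence per well over the all cells gate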
CIT2-GFP pick2: second confirmation of modulators of TOR reporter CIT2-GFP in yeast; GFP response vs DMSO, % at 10 µM; shares compounds with LAP4 TOR yeast; S. cerevisiae CIT2-GFP strain, flow cytometry GFP, 3 h; DMSO control wells read 100%; AID 2624; 8% of 590 active;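 active = GFP response vs DMSO above about 150%, limit read from the data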;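 also: median green fluorescence per well over all gated yeast cells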
AGP1 GFP CP2: second confirmation of modulators of TOR reporter AGP1-GFP in yeast. shares compounds with LAP4 TOR yeast. S. cerevisiae AGP1-GFP strain, flow cytometry GFP, 3 h. percent response vs DMSO, % at 10 µM. 590 tested, under 10 active. AID 2643;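 active = over 150 percent of DMSO response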;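 also: median GFP channel fluorescence over all cells without mother daughter split; sample median GFP divided by mean DMSO control so 100% equals DMSO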
s288c autofluor: compound is autofluorescent in yeast s288c cells. AID 2757. 610 tested, under 10 active. fluorescence change (kMESF span) at 33 µM. shares compounds with LAP4 TOR yeast. S. cerevisiae s288c, 520 nm autofluorescence, flow cytometry, 3 h; active compounds read high; zero means same as solvent-only cells;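 active = fluorescence span over the dose series, or activity score, above about 33, limit read from the data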
Yeast autofl DR: TOR screen hit shows autofluorescence in yeast s288c. 110 tested, under 10 active. fluorescence change (span) at 33 µM. shares compounds with LAP4 TOR yeast. AID 488829. S. cerevisiae s288c parental, compound autofluorescence, flow cytometry, 3 h;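 active = fluorescence change span, or the activity score built from it, above 25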
TORC1 bypass: stops wildtype yeast growth while TORC1 bypass cells still grow | shares compounds with LAP4 TOR yeast | 120 tested, under 10 active | growth rating (0-3) at 30 µM | S. cerevisiae BY4741 spot growth rating, 48-72 h; active compounds read low;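 active = growth rating at most 1 for wild type yeast while the TORC1 bypass strain still grows fully, rated 3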
Starred values were filed as active, the others as inactive; ? = inconclusive; . = not tested or not shown.

SMILES | LAP4 TOR yeast | RPL19A-GFP yeast | MEP2-GFP yeast | CIT2 TOR yeast | AGP1 TOR yeast | Efflux pump inh | s288c autofluor | others
CCOC(=O)c1c(C)oc2c1c(C(c1ccncc1)N1CCOCC1)c(O)c1ccccc12 (stereo not given) | 185* | 89 | 93 | 92 | . | 0 | 2.6
COc1ccc2c(c1)S/C(=C\C(=O)c1ccncc1)N2C | 106 | 56 | 103 | 68 | 56 | 0 | 0.81 | LAP4 cherry2=97;MEP2 cherry2=114;RPL19A GFP CP2=62*;CIT2-GFP pick2=100;AGP1 GFP CP2=67
O=[N+]([O-])c1cc(Cl)cc(/C=N\Nc2ccccn2)c1O | 147 | 52 | 122 | 74 | 46 | 0 | 2.7 | LAP4 cherry2=179*;MEP2 cherry2=192*;RPL19A GFP CP2=82;CIT2-GFP pick2=165*;AGP1 GFP CP2=84
Cc1c(N2C(=O)/C(=C\c3ccccc3O)SC2=S)c(=O)n(-c2ccccc2)n1C | 170* | 95 | 96 | 108 | 93 | 0 | 0.6
O=C(O)c1ccn2c(C(=O)c3ccccc3)c(-c3ccccc3)cc2c1 | 156* | 99 | 90 | 94 | 97 | 0 | 0.51
CC(C)(C)c1nnc(N/N=C/c2cc(Br)ccc2O)n(N)c1=O | 185* | 88 | 103 | 95 | 99 | 0 | 1.3 | LAP4 cherry2=215*;MEP2 cherry2=140;RPL19A GFP CP2=98;CIT2-GFP pick2=114;AGP1 GFP CP2=105
S=c1[nH]nc(-c2ccco2)n1/N=C/c1cccc(Cl)c1Cl | 99 | 100 | 102 | 86 | 86 | 0 | .
Cc1c(OCC(F)(F)F)ccnc1CS(=O)c1nc2ccccc2[nH]1 (stereo not given) | 158* | 101 | 94 | 79 | 85 | 0 | . | LAP4 cherry2=122;MEP2 cherry2=106;RPL19A GFP CP2=99;CIT2-GFP pick2=105;AGP1 GFP CP2=101
CN(C)/C=C1/C=C(C=O)OC1=O | 102 | 95 | 100 | 89 | 87 | 0 | .
COc1cc(SSc2cc(OC)cc([N+](=O)[O-])c2N)c(N)c([N+](=O)[O-])c1 | 236* | 58 | 83 | 108 | 88 | 0 | 1
CCNC(=O)C1Cc2cc(S(=O)(=O)N3CCCC3)ccc2N1C(C)=O (stereo not given) | 88 | 97 | 87 | 106 | 101 | 0 | .
CCCCC(=O)NNC(=S)NC(=O)c1ccc(C)cc1 | 193* | 96 | 114 | 111 | 129 | 0 | 1.1 | Yeast autofl DR=0.89;TORC1 bypass=3
O=C(Nc1ccc2c(c1)OCCO2)c1ccc(Cl)c([N+](=O)[O-])c1 | 158* | 91 | 86 | 76 | 92 | 0 | . | LAP4 cherry2=105;MEP2 cherry2=103;RPL19A GFP CP2=97;CIT2-GFP pick2=93;AGP1 GFP CP2=97
O=C(COc1ncnc2ccccc12)N1CCOCC1 | 102 | 102 | 104 | 103 | 103 | 0 | .
CCCOc1ccc(C(=O)NNC(=S)NC(=O)c2ccccc2)cc1 | 152* | 108 | 94 | 100 | 113 | 0 | 1
COc1ccccc1N1CCN(CCN2C(=O)C3CCCN3C2=O)CC1 (stereo not given) | 88 | 104 | 104 | 98 | 93 | 0 | .
O=C(c1ccccc1)N1CCN(C(=O)c2ccc3c(c2)OCO3)CC1 | 97 | 98 | 107 | 98 | 100 | 0 | .
CC(c1ccccc1)N1C(=O)/C(=C/c2ccncc2)SC1=S (stereo not given) | 194* | 84 | 82 | 73 | 90 | 0 | 0.81 | LAP4 cherry2=261*;MEP2 cherry2=124;RPL19A GFP CP2=79;CIT2-GFP pick2=99;AGP1 GFP CP2=97
CC(NC=O)c1nc2ccccc2n1CCc1ccccc1 (stereo not given) | ? | ? | ? | ? | ? | 0 | .
O=C(NNC(=O)c1cc(Cl)ccc1O)c1ccc(NS(=O)(=O)c2cccs2)cc1 | 110 | 99 | 97 | 104 | 107 | 0 | .
Cc1cccc(C)c1NC(=O)CNC(=O)CCCN1C(=O)c2cccc3cccc(c23)C1=O | 375* | 170 | 449* | 414* | 182* | 1 | . | LAP4 cherry2=99;MEP2 cherry2=108;RPL19A GFP CP2=100;CIT2-GFP pick2=102;AGP1 GFP CP2=100
O=C(COC(=O)/C=C/c1cccc(F)c1)NC(=O)NC1CCCC1 | 164* | 76 | 87 | 87 | 99 | 0 | . | LAP4 cherry2=104;MEP2 cherry2=103;RPL19A GFP CP2=99;CIT2-GFP pick2=103;AGP1 GFP CP2=98
N#C/C(N=Nc1ccccc1O)=N\Nc1ccccc1O | 183* | 97 | 92 | 77 | 74 | 0 | . | LAP4 cherry2=138;MEP2 cherry2=110;RPL19A GFP CP2=100;CIT2-GFP pick2=110;AGP1 GFP CP2=90
COc1ccc(-c2cc(C(F)(F)F)nc(S(C)(=O)=O)n2)cc1 | 155* | 97 | 146 | 84 | 114 | 0 | 0.62
CC(=O)Nc1ccc(Oc2ccc([N+](=O)[O-])cc2Cl)cc1 | 103 | 91 | 97 | 77 | 94 | 0 | .
O=C1C2C3C=CC(CO)(O3)C2C(=O)N1c1ccc(-c2ccccc2)cc1 (stereo not given) | 263* | 73 | 84 | 61 | 77 | 1.7* | 0.71
CCc1nc2ccccc2c(C(=O)OCc2nnc(-c3ccccc3)o2)c1C | 107 | 99 | 102 | 105 | 98 | 0 | .
CN(CCNC(=O)CN1C(=O)CSc2ccc(S(=O)(=O)N3CCCC3)cc21)Cc1ccccc1 | 93 | 99 | 95 | 97 | 95 | 0 | .
CC1=NN(c2ccccc2)C(=O)/C1=C\c1c(C)[nH]n(-c2ccccc2)c1=O | 92 | 96 | 99 | 98 | 97 | 0 | . | LAP4 cherry2=103;MEP2 cherry2=103;RPL19A GFP CP2=100;CIT2-GFP pick2=103;AGP1 GFP CP2=99

Screens: PubChem, NMMLSC
